CtBP-E1A blk = qHTS Assay for Inhibitors of the CtBP/E1A Interaction | AID 651724, 2012 | AlphaScreen GST-E1A/His-CtBP binding, 1536-well; active compounds read low | CtBP / adenovirus E1A interaction (AlphaScreen) | activity change, % (no concentration beside the values) | actives 0.49% (n = 340,000); in the data active = activity change below about -65%; inconclusive = mostly about -30% to -63%; note: % is set by controls: 0 for no effect and ±100 for the full control effect
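In 5 uL wells, 23 nL compound meets equimolar GST-E1A and His-CtBP (5X stock 125 nM each) for 2 h, 37 °C. Beads (5X, 50 ug/mL) then 1 h, 37 °C, dark.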
Six1-Eya2 blk = qHTS Assay for Inhibitors of the Six1/Eya2 Interaction; Homeobox protein SIX1 (Homo sapiens) + Protein phosphatase EYA2 (Homo sapiens), …; AlphaScreen GST-Six1/His-Eya2 binding, biochemical; active compounds read low; activity change, % (concentration not given with the values); actives 0.56% (n = 360,000); AID 651725, 2012; in the data active = activity change below about -65%; inconclusive = mostly about -30% to -63%; note: % is set by controls: 0 for no effect and ±100 for the full control effect
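GST-Six1 + His-Eya2 (5X stock: 250/500 nM); Tris pH 8.0, 300 mM NaCl, 0.05% BSA, 0.02% Tween 20; GSH donor/Ni acceptor beads; 1 h 37 °C dark; AlphaScreen readout.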
Glioma ERSR ind = qHTS for Inducers of the Endoplasmic Reticulum Stress Response (ERSR) in Human Glioma: qHTS; actives 0.02% (n = 420,000); Potency, µM, for the others: at the highest dose activation, usual class: activators; U87-MG GRP78 promoter luciferase reporter, 16 h; note: potency is the fitted concentration of half-maximal effect; series mostly up to about 76 µM; % of control where 0% means no effect; nearly all actives have a fitted effect of over 35% in size
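Stably transfected U87-MG human glioma cells carrying a GRP78-based luminescent sensor were seeded at 1000 cells/well, pin-dosed with compounds and incubated 16 h. Luciferase reagent was then added, and end-point luminescence was read after 10 min at room temperature.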
RGS4 inh = Inhibitors of Regulator of G Protein Signaling (RGS) 4: qHTS; Transcreener GDP fluorescence polarization, RGS4-accelerated GTP hydrolysis; Potency, µM (highest dose often 114 µM), inactives show at the top dose activity change, negative = inhibition, hits mostly inhibitors; actives 0.039% (n = 390,000); AID 504845, 2011; note: potency is the fitted concentration of half-maximal effect; % is set by controls: 0 for no effect and ±100 for the full control effect; nearly all actives have a fitted effect of over 75% in size
Target sequence (P49798 whole entry, looked up): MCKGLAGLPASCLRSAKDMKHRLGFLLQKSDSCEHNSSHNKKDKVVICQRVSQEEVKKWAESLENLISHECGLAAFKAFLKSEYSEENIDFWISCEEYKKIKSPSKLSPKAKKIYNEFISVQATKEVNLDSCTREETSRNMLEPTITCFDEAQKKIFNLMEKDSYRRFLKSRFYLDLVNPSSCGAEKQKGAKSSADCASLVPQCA
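MLSMR compounds (23 nl, pin-transferred) preincubated 10 min at room temperature with a 500nM (2x) first reagent, then RGS4 at 900nM (2x) plus Transcreener GDP mix added; fluorescence polarization (620/688 nm) read before and after 90 min at 30 °C.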
pAkt inh = HTS Assay for Inhibitors of Akt Phophorylation: Primary Screen; actives 0.32% (n = 360,000); Neuro2A IGF-stimulated pAkt S473 HTRF, 20 min; active compounds read low; activity change, % for hits at 50 µM; AID 651550, 2012; in the data active = activity change below about -80%; inconclusive = mostly about -51% to -80%; note: % is set by controls: 0 for no effect and ±100 for the full control effect
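Neuro2A cells (4,500/well, DMEM with 0.5% FBS) were treated with compound at a single 50 µM final concentration, stimulated with 6 nM IGF for 20 min at 37 °C, and lysed. Phospho-Akt Ser473 was read by HTRF as 665/615 ratio ×10^4.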
The depositor's hits bear a star; i = inactive; ? = inconclusive; / = no result shown; ! = a repeat was not active; [ ] = another dose, or the depositor's remark. Compounds with a hit are over-represented: about 0.88% of the library has one in this group of screens. Unless noted, calls come from the whole dose curve; as a rule, active = well fitted curve in the direction sought with a large enough effect; inconclusive = small, poorly fitted or top-dose-only effect, or another doubt; inactive = no such curve, though single readings can be large; an effect the other way counts as inactive or inconclusive.

SMILES | CtBP-E1A blk | Six1-Eya2 blk | Glioma ERSR ind | RGS4 inh | pAkt inh
COc1ccc(C2=Nn3c(nnc3-c3cccnc3)SC2)cc1OC | -76.7* | -69.0* | -0.5% | -17.3% | i
O=C(N/N=C/c1ccccn1)c1ccc([N+](=O)[O-])cc1Cl | ? | ? | 3.1% | 20.8% | i
COCCN1C(=O)c2ccc(C(=O)Nc3nccs3)cc2C1=O | 6.5 | 1.7 | 0.4% | 10.2% | i
C=C1NN(Cc2ccccc2)C(=O)N1c1ccc(OCc2ccccc2)cc1 | / | / | -3.2% | / | /
CCCCOc1ccc(NC(=O)CSc2cccc3cccnc23)cc1 | -88.3* | ? | 0.0% | -0.7% | i
CC[N+](C)(C)c1ccc(/C=C/c2ccnc3ccccc23)cc1 | / | / | -9.3% | / | /
CCNc1ccc2noc3c2c1C(=O)c1ccccc1-3 | -71.6* | -74.3* | -2.0% | -41.3% | /
O=C1c2ccccc2-c2onc3ccc(N4CCCC4)c1c23 | ? | -67.6* | -1.1% | ? | i
COc1ccnc(CSC(N)=Nc2ccccc2C(F)(F)F)c1 | -1.1 | -16.0 | -0.3% | 12.9% | i
c1ccc(CN2CCN(CCCNc3ccc4nnc(-c5ccccc5)n4n3)CC2)cc1 | -27.3 | -69.1* | -1.2% | -26.0% | i
NC(=O)COc1ccc(NC(=O)OCc2ccccc2)cc1 | 1.3 | -21.7 | 3.0% | -7.6% | -106.7%*
O=C(Nc1nc(-c2ccccn2)cs1)c1ccccc1-n1cnnn1 | -98.1* | -90.6* | -0.4% | -36.5%[11.4 µM] | i
O=C(COC(=O)/C=C/c1cccc(Cl)c1)Nc1cccc(S(=O)(=O)NC2=NCCC2)c1 | -80.2* | -14.5 | -2.5% | 6.4% | i
O=C1c2ccccc2NC(c2ccc(Cl)cc2Cl)N1Cc1ccccc1 (stereo not given) | 5.5 | 0.3 | -7.0% | -7.5% | i
CSCC[C@H](NC(=O)[C@H](Cc1ccc(OS(=O)(=O)O)cc1)NC(=O)[C@@H](N)CC(=O)O)C(=O)NCC(=O)N[C@@H](Cc1c[nH]c2ccccc12)C(=O)N[C@@H](CCSC)C(=O)N[C@@H](CC(=O)O)C(=O)N[C@@H](Cc1ccccc1)C(N)=O | / | / | -0.5% | / | /
O=c1c2c(n3cnnc3n1-c1ccccc1)-c1ccccc1CC21CCCCC1 | 3.5 | -2.6 | -1.0% | -6.6% | -113.7%*
CN(C)c1cccc2c1C(=O)c1ccccc1C2=O | -85.1* | -85.7* | 0.9% | 17.0% | i
Cc1ncc2c(c1CNS(=O)(=O)N(C)C)CCN(C(=O)/C=C/c1ccccc1Cl)C2 | / | / | -1.9% | / | /
CCCC(NC(=O)CCc1c(C)c2cc3c(-c4ccccc4)coc3cc2oc1=O)C(=O)O (stereo not given) | -67.8* | -17.1 | -11.0% | -12.3% | i
CCOc1ccc(NC(=O)CN(C)C(=O)C2CC(=O)N(c3ccc4c(c3)OCCO4)C2)cc1OCC (stereo not given) | -5.2 | -0.9 | -4.5% | -5.2% | i
CC(O)(COc1ccccc1)c1ccc2c(c1)CN(Cc1ccc3nsnc3c1)CCO2 (stereo not given) | / | / | -3.3% | / | /
O=[N+]([O-])c1ccc(Cl)c2cccnc12 | -1.9 | -10.8 | -0.9% | 10.4% | i
O=C(C[n+]1ccccc1Cl)c1cccc([N+](=O)[O-])c1 | / | / | -3.2% | / | /
O=C(Cc1ccccc1Nc1c(Cl)cccc1Cl)OCO/N=[N+](\[O-])N1CCCC1 | / | / | 1.7% | -41.2% | /
O=C1C(=O)c2ncccc2-c2cccnc21 | / | / | -6.3% | / | /
SMILES | CtBP-E1A blk | Six1-Eya2 blk | Glioma ERSR ind | RGS4 inh | pAkt inh
CCCCN(CCC#N)c1ccc(/C=C/c2ccnc3ccccc23)cc1 | / | / | -2.8% | / | /
CN(Cc1ccccc1)/[N+]([O-])=N/Oc1ccc([N+](=O)[O-])cc1[N+](=O)[O-] | / | / | -11.5% | / | /
CCC(=O)NC(c1cc(Cl)c2cccnc2c1O)C(C)C (stereo not given) | / | / | -0.8% | 19.8% | /
COCc1cc(=O)[nH]c(Nc2nc3ccc(C)cc3o2)n1 | -86.6* | -84.1* | ? | 14.9% | i
COc1ccc(-c2ccc(C3C(C#N)=C(N)Oc4n[nH]c(C)c43)o2)cc1 (stereo not given) | -66.9* | ? | -0.9% | -27.8% | i
COC(=O)CN(Cc1ccco1)S(=O)(=O)c1ccccc1 | -2.5 | 2.4 | -4.0% | -1.2% | i
Cc1cccc(NC(=O)CSc2cccc3cccnc23)c1 | / | -81.3* | -1.5% | 0.1% | i

Screens as filed in PubChem BioAssay.
